# From PubChem BioAssay
# HP1b chromo inh = HTS for Inhibitors of HP1-beta Chromodomain Interactions with Methylated Histone Tails. AID 540317, 2011. Chromobox protein homolog 1 (Homo sapiens), P83916. AlphaScreen HP1-beta / biotin-H3K9me3 peptide binding. Potency, µM (series often up to 114 µM), inactives show at the top dose activity change, negative = inhibition, hits mostly inhibitors. 390,000 compounds, 0.56% hits; also: nearly all actives have a fitted effect of over 70% in size
#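 Compound inhibition of the preformed complex between 50 nM HP1-beta and 50 nM biotinylated H3K9me3 peptide was read by AlphaScreen. Buffer was PBS pH 7.4 with 0.01% Tween-20. Incubations ran 30 min at room temperature, with 10 ug/mL donor/acceptor beads.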
# G9a block = qHTS Assay for Inhibitors of Histone Lysine Methyltransferase G9a. Histone-lysine N-methyltransferase EHMT2 (Homo sapiens), Q96KQ7. G9a H3K9 monomethylation, AlphaScreen, 2 h. Potency, µM (doses to about 102 µM), inactives show top-dose activity, negative = inhibition, most hits filed as inhibitors. 350,000 compounds, 8.8% hits; also: % is scaled to controls: 0 for no effect and ±100 for the full control effect; nearly all actives have a fitted effect of over 75% in size
#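 Step 1: enzyme (final 20 nM) with compound, 15 min RT. Step 2: substrate peptide 500 nM and SAM 20 uM, 2 h RT. Step 3: anti-H3K9me1 antibody and AlphaScreen beads, 10 min, then plate read.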
# BAZ2B block = qHTS Assay for Inhibitors of BAZ2B. AlphaScreen BAZ2B-H3K14Ac peptide displacement. 360,000 compounds, 4.4% hits. Bromodomain adjacent to zinc finger domain protein 2B (Homo sapiens), Q9UIF8. Potency, µM (highest dose often 114 µM), for the others: top-dose activity change, negative = inhibition, actives largely listed as inhibitors. AID 504333, 2011; also: % is scaled to controls: 0 for no effect and ±100 for the full control effect; nearly all actives have a fitted effect of over 60% in size
#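 AlphaScreen displacement: compounds (up to 110uM) incubated 30 min at room temperature with a preformed 50 nM BAZ2B/50 nM biotinylated H3K14Ac peptide complex in PBS pH 7.4 with Tween-20. Donor and acceptor beads at 10 ug/mL final added, 20 min light-protected before reading.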
# JMJD2A Tudor inh = qHTS Assay for Inhibitors of JMJD2A-Tudor Domain; Lysine-specific demethylase 4A (Homo sapiens), O75164; AlphaScreen JMJD2A-Tudor / H3K4me3 peptide binding; Potency, µM (top dose mostly 114 µM), without a hit: at the top dose activity change, negative = inhibition, actives largely listed as inhibitors; 390,000 compounds, 4.4% hits; AID 504339, 2011; also: % is scaled to controls: 0 for no effect and ±100 for the full control effect; nearly all actives have a fitted effect of over 50% in size
# L3MBTL1 block = qHTS Assay for the Inhibitors of L3MBTL1 | Lethal(3)malignant brain tumor-like protein 1 (Homo sapiens), Q9Y468 | AlphaScreen L3MBTL1–H3K9me1 peptide binding | Potency, µM (top dose mostly 57.1 µM), without a hit: top-dose activity, negative = inhibition, hits mostly inhibitors | 230,000 compounds, 0.66% hits; also: % is scaled to controls: 0 for no effect and ±100 for the full control effect; nearly all actives have a fitted effect of over 60% in size
# Target sequence (Q9Y468 whole entry, looked up): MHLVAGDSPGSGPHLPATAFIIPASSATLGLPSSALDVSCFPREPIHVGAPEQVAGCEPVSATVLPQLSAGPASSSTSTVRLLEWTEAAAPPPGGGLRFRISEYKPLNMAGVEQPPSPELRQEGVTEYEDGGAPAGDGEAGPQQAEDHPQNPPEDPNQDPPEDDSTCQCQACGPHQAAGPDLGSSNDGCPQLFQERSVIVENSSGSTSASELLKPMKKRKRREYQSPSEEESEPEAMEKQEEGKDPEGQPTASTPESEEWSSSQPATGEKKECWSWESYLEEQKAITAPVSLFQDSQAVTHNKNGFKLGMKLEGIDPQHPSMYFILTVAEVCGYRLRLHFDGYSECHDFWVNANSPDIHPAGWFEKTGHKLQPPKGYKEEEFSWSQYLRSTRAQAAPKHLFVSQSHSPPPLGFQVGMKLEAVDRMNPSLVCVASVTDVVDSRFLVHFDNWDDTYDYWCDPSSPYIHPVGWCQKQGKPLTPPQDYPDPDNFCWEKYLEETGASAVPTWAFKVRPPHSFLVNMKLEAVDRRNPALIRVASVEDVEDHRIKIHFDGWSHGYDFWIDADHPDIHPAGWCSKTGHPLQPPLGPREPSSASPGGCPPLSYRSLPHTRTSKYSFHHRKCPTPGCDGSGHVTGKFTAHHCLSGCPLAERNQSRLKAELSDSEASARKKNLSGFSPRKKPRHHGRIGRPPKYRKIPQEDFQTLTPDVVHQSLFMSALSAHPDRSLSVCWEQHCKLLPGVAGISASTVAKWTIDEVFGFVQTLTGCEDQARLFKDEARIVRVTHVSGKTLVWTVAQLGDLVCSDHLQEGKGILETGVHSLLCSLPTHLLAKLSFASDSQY
#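 L3MBTL1 50 nM + b-AHA-H3(1-15)K9me1 75 nM, 30 min RT; compound added, 30 min RT; streptavidin donor/Ni-chelate acceptor beads 10 ug/mL each final, 30 min RT dark; AlphaScreen read.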
# Numbers without * were called inactive; ? = inconclusive; . = no result shown; [ ] = another dose, or the depositor's remark. This is a sample that favours compounds with a hit; in the whole collection about 11% have one here. Calls follow the shape of the dose curve; as a rule, active = well fitted inhibition curve with a large enough effect; inconclusive = small, poorly fitted or top-dose-only effect; inactive = no such curve, though single readings can be large or run the other way. Potency is read from the fitted curve at half-maximal effect.
SMILES,HP1b chromo inh,G9a block,BAZ2B block,JMJD2A Tudor inh,L3MBTL1 block
CS(=O)(=O)N1N=C(c2ccco2)CC1c1cccc([N+](=O)[O-])c1 (centres undefined),14.9%,.,16.3%,-12.6%,11.2%
Cn1c(Oc2ccccc2)nc2c1c(=O)n(Cc1ccc(Cl)cc1Cl)c(=O)n2C,18.3%,-0.4%[59 µM],-27.0%,-27.8%,.
CC(=O)c1ccccc1OCC(O)CN1CCN(CCN2C(=O)c3cccc4cccc(c34)C2=O)CC1 (centres undefined),17.3%,22.6%[12.7 µM],-29.2%,-26.9%,-8.5%
Cn1c(=O)n(C)c2cc3[nH]cnc3cc21,20.4%,-38.2%,?,-4.1%,.
Cc1oc2cc([N+](=O)[O-])c(O)c([N+](=O)[O-])c2c1C(=O)c1ccc(Cl)cc1,?,.,31.6µM*,50.1µM*,-14.9%
Cc1cc(C)c(NC(=O)/C=C\C(=O)O)c(Cl)c1,41.9%,?,2.1%,-17.9%,4.3%
COc1ccccc1N1CCN(C(=O)C(CCSC)NS(=O)(=O)c2ccc3c(c2)oc(=O)n3C)CC1 (centres undefined),17.7%,16.3%[59 µM],16.5%,-16.0%,.
CN(C)C(CNc1ccc(C(F)(F)F)cc1[N+](=O)[O-])c1ccccc1 (centres undefined),44.7µM*,31.6µM*,8.91µM*,35.5µM*,.
COc1ccc(NC(=O)NC(C)(C(F)(F)F)C(F)(F)F)cc1,-3.2%,-2.7%,-2.6%[57.1 µM],15.8µM*,-2.6%
Cc1ccc2c(c1)C(=O)C(=O)N2CCCOc1ccccc1C,?,-37.8%,-17.4%,39.8µM*,6.2%
COc1ccc(C(=O)N(Cc2ccccc2)Cc2ccc(OC)c(COc3ccc(NC(C)=O)cc3)c2)cc1,-0.1%,.,.,?,.
COc1cc2ccccc2cc1C(=O)Nc1cccc(-c2nc3cc(C)c(C)cc3o2)c1C,10.2%,3.16µM*,2.2%,6.9%,.
O=C(NNc1ccc([N+](=O)[O-])cc1)C1CC1c1ccccc1 (centres undefined),-19.5%,10µM*,-38.2%,-11.2%,-7.0%
COc1ccccc1C(=O)Nc1cccc(C(=O)OCc2cc(=O)n3cc(C)sc3n2)c1,-5.0%,-2.4%[59 µM],-13.8%,-18.5%,.
CCOC(=O)c1ccccc1NC(=O)Cn1c(=O)n(CCCC(=O)NCc2ccc3c(c2)OCO3)c(=O)c2ccccc21,54.0%,-20.8%[59 µM],4.8%,-8.9%,.
Cc1[nH]n(-c2ccccc2)c(=O)c1N=Nc1ccc(C(N)=O)cc1,8.6%,.,-9.1%,-11.9%,2.3%
COCCCn1c(=O)c2ccccc2n2c(=S)[nH]nc12,?,8.91µM*,-11.3%,10µM*,.
CC1CN(C2CCN(S(=O)(=O)c3ccc4ccccc4c3)CC2)CC(C)O1 (centres undefined),?,6.31µM*,44.7µM*,?,-5.7%
CCN1CCN(C(=O)c2ccc3c(c2)N(Cc2c(F)cccc2Cl)C(=O)c2ccccc2S3)CC1,-3.4%,-33.4%[59 µM],.,?,.
CCCc1cc(=O)oc2cc(OC(C)C(=O)NCC3CCC(C(=O)O)CC3)ccc12 (centres undefined),89.7%,.,13.4%[57.1 µM],-8.8%,12.8%
O=C(NC(=S)Nc1ccc(N2CCOCC2)cc1)c1cccc(Cl)c1,?,28.2µM*,17.8µM*,?,-27.1%
COC(=O)CN1C(=S)N(c2ccc(OC)cc2)C(=O)/C1=C/c1ccc(N2CCOCC2)cc1,?,31.6µM*,28.2µM*,?,-8.1%[11.4 µM]
CCOc1ccc(NC(=O)Cn2cc(C(=O)c3ccc(OCC)cc3)c(=O)c3cc4c(cc32)OCCO4)cc1,25.1%,-47.9%[59 µM],-8.0%,-18.9%,.
CNS(=O)(=O)c1cn(CC(=O)N2CCN(c3ccc(C)cc3C)CC2)cc1S(=O)(=O)NC,25.8%,?,-12.8%,-12.1%,.
Brc1cccc(-c2nnn3c2nc(NCc2ccc4c(c2)OCO4)c2ccccc23)c1,49.2%,-26.6%[59 µM],9.6%,11.3%,.
SMILES,HP1b chromo inh,G9a block,BAZ2B block,JMJD2A Tudor inh,L3MBTL1 block
O=C1CCCN1CCC1CCN(C2CC(=O)N(c3ccc(Cl)cc3)C2=O)CC1 (centres undefined),28.8%,11.2µM*,-6.9%,-19.2%,.
CCC(Sc1ncc(S(=O)(=O)c2ccc(C)cc2)c(=O)[nH]1)C(=O)Nc1cc(C)ccc1C (centres undefined),12.3%,-18.3%[59 µM],-1.4%,-1.8%,.
O=C(CCc1ccccc1)NCc1nc2cccnc2n1Cc1ccc(F)cc1,13.1%[57 µM],7.7%[59 µM],-1.8%,-12.6%,.
COc1ccc(/C=N/NC(=O)c2cccnc2)cc1CN1CCCc2ccccc21,44.7µM*,?,39.8µM*,35.5µM*,.
CCOc1ccc(C(=O)NCCn2cc(SCC(=O)NCCc3ccc(OC)c(OC)c3)c3ccccc32)cc1,5.4%,-4.8%[59 µM],?,-20.1%,.
CCCN1CCN(C(=S)Nc2ccc3nc(N4CCN(CC)CC4)cc(C)c3c2)CC1,-7.5%,44.7µM*,-19.4%,-25.7%,.
CCC(C)(C)n1nnnc1C(c1cc2cc(C)cc(C)c2[nH]c1=O)N1CCCC1 (centres undefined),11.0%,7.94µM*,-0.3%,?,-7.6%
COc1ccc(-c2ccc3c(N)c(C(=O)c4cccc(OC)c4)sc3n2)cc1,68.6%,50.1µM*,-18.0%,-9.0%,.
CC1=CC(C)(C)Nc2ccc(OC(=O)CN3C(=O)c4cccc5cccc(c45)C3=O)cc21,-21.0%,8.91µM*,50.1µM*,?,?
O=C(C#Cc1ccccc1)c1cccc([N+](=O)[O-])c1,20.1%,3.55µM*,?,-13.6%,.
COCCCN=Cc1c(C)[nH]n(-c2ccc(Br)cc2Br)c1=O,-4.8%,50.1µM*,.,-16.0%,.
Nc1ccc(C(=O)Nc2ccc3c(O)cc(S(=O)(=O)O)cc3c2)cc1,-7.3%[57 µM],.,.,56.2µM*,.
O=C(c1cc(-c2ccccn2)nc2ccc(Cl)cc12)N1CCN(CCc2ccccc2)CC1,17.3%,5.5%[59 µM],-10.2%,-19.6%,-12.6%
CC(=O)Nc1ccc2c(c1)C(=Nc1cccc(C)c1)c1ccccc1-2,?,.,.,31.6µM*,.
O=C(N=C1SC2CS(=O)(=O)CC2N1c1ccc(Cl)cc1Cl)C1CC1 (centres undefined),27.5%,79.4µM*,-23.1%,-9.7%,.
CN1/C(=C\C=O)C(C)(C)c2ccccc21,10.9%,3.7%,.,-20.5%,-4.4%
OCCN1CCN(CCSc2ccccc2)CC1,0.2%,?,-16.9%,28.2µM*,8.8%
COc1ccc(NC(=O)C2CCN(S(=O)(=O)c3cccc4cccnc34)CC2)cc1,47.0%,?,-15.2%,-30.3%,29.9%
O=S(=O)(Nc1cccc2ncccc12)c1cccs1,31.0%,28.0%[59 µM],56.2µM*,56.2µM*,-20.9%
